Each structure is given as a SMILES string. Several values for one entry are separate records, joined by “and”; a condition that tells them apart may be missing. Identical values can stand only once.

32 compounds from PubChem BioAssay can be followed below.

The experiment has as its target Carbonic anhydrase 2 (Homo sapiens) (UniProt P00918). Description: compounds binding carbonic anhydrase 2 – biochemical, small-molecule microarray, Alexa647-labelled CAII, profiling panel (AID 1122). The settings on record: CAII-A647 binding fluorescence, higher = more signal.
`C=CCN(C(=O)C(c1cccs1)N(C(=O)/C=C\C(=O)O)c1ccc(CCO)cc1)c1ccc(OC)cc1` (configuration not stated): the composite z-score was 0.89 and -0.733.

For `CO[C@@H]1COC(=O)CC=C[C@H](C)COC(=O)[C@H](C)NC(=O)CC=C[C@H]1C`, the composite z-score was -0.427.

Consider `CCOC(=O)c1ccc(NC(=O)O[C@H]2[C@H](OC(=O)Nc3ccccc3)[C@@H](OC(=O)Nc3ccccc3)[C@@H](OC)O[C@@H]2CO)cc1`, for which the composite z-score was 0.527 and 0.688.

For the compound `COC(=O)C1=C(C)N(Cc2ccccc2)C2=C(C(=O)c3ccccc3)[C@H](c3ccccc3)[C@@](O)(C(=O)OC)C(=O)N2[C@@H]1c1ccccc1`, the composite z-score was 0.0303 and -0.0063.

As to `C[C@@]1([C@@H](NC(=O)Cc2ccccc2)c2ccc(-c3ccccc3)cc2)C[C@H]1C1CCCCC1`, the composite z-score was 0.426 and 0.62 and 0.464.

Turning to `CC(CO)N1C(=O)[C@@H]2C3C(=O)OCCC=C[C@H]3OC23C=CCN(CCN2CCOCC2)C(=O)[C@@H]13` (some centres not stated), the composite z-score is 0.819 and 0.787.

As to `C=C[C@H](C)[C@H](O)c1ccc(O)c2ccccc12`, the composite z-score was 0.137 and 0.349.

For `C=CCN(CCCC)C(=O)C(c1cccs1)N(C(=O)/C=C\C(=O)O)c1c(Cl)cccc1CO` (configuration not stated), the composite z-score is -0.3 and 0.0384.

`C#CCCCON=C1C[C@@H](O)[C@@H](O)[C@@H]2[C@@H]3C(=O)N(C4CCCCC4)C(=O)[C@@H]3CC[C@H]12` came in with a composite z-score of 0.508.

With `Cc1ccc(S(=O)(=O)N[C@H]2COC(=O)[C@@H](C)COC(=O)[C@H](C)NC(=O)CC=C[C@H]2C)cc1`, the composite z-score is -0.338.

Turning to `C=CCN(C(=O)C1N(CCOCCO)C(=O)C2C(C(=O)O)C3C=CC21O3)C(C)(C)C` (configuration not stated), the composite z-score is -0.115 and -0.524.

As to `C=CCN(CCCC)C(=O)C1N(CCOCCO)C(=O)C2C(C(=O)O)C3C=CC21O3` (configuration not stated), the composite z-score was 1.01 and 0.811.

With `COc1ccc(COC(=O)NN=C2C[C@@H](O)[C@@H](O)[C@@H]3[C@@H]4C(=O)N(C(C)(C)C)C(=O)[C@@H]4CC[C@H]23)cc1`, the composite z-score was determined as 0.633.

As to `COC(=O)C1=C2N(Cc3ccccc3)C(C)=C(C(=O)OC)[C@@H](c3ccccc3)N2C(=O)[C@](O)(C(=O)OC)C1`, the composite z-score is 0.416 and -0.0902.

For the compound `C[N+](C)(C)CCCCNC(=O)[C@@H]1C[C@@H]2C(=O)N[C@@H](CCCC[N+](C)(C)C)C(=O)N2[C@@H]1c1cccc(OCCO)c1`, the composite z-score was 0.389 and 0.799.

In the case of `C[C@@H]1CC[C@H]2C(=O)N3[C@@H](CC[C@@H](C)[C@@H]3c3ccc(-c4ccco4)cc3)C(=O)N2[C@H]1c1ccc(-c2ccco2)cc1`, the composite z-score was 0.688 and 0.645.

In the case of `C=CCN(Cc1ccccc1)C(=O)C1N(c2ccc(CCO)cc2)C(=O)C2C(C(=O)O)C3C=CC21O3` (configuration not stated), the composite z-score was 0.942 and 0.937.

In the case of `CC(C)N1CC=CC23O[C@@H]4C=CCCOC(=O)C4[C@H]2C(=O)N(C(C)CO)[C@@H]3C1=O` (some centres not stated), the composite z-score was 0.958 and 0.808.

Regarding `CC(C)C(=O)N[C@@H]1CCCN1C(=O)C=Cc1ccccc1`, the composite z-score was -0.0483.

Turning to `CO[C@@H]1COC(=O)[C@H](Cc2ccccc2)NC(=O)CC=C[C@@H](C)[C@H](OC)COC(=O)[C@@H](C)NC(=O)CC=C[C@H]1C`, the composite z-score was -0.0035 and 0.27.

For `COC(=O)[C@@]1(Cc2ccc(OC)cc2)[C@H]2c3cc(C(=O)N(C)C)n(Cc4ccc(O)c(OC)c4)c3C[C@H]2CN1C(=O)c1ccccc1`, the composite z-score is 0.893 and 0.406.

`C=CCN(CCCCC)C(=O)C1N(CCCCCCO)C(=O)C2C(C(=O)O)C3C=CC21O3` (configuration not stated): the composite z-score was 0.85 and 0.83.

`O=c1n(-c2ccccc2)c(=O)n2n1CC[C@@H]1C(=NOC[C@@H](O)COCc3ccco3)[C@H]3O[C@H]3[C@@H](O)[C@@H]12`: the composite z-score is -0.14 and 0.0148.

As for `CCOC(=O)NN=C1C[C@@H](O)[C@@H](O)[C@@H]2[C@@H]3C(=O)N(Cc4ccc5c(c4)OCO5)C(=O)[C@@H]3CC[C@@H]12`, the composite z-score was -0.158.

As for `CCCCCN1CC=CC23O[C@@H]4C=CCCOC(=O)C4[C@H]2C(=O)N(C(C)CO)[C@@H]3C1=O` (some centres not stated), the composite z-score was 0.792 and 0.844.

For `C=C[C@H](OC)[C@@H](O)c1ccc(OCCO)cc1`, the composite z-score was 0.934 and 0.835.

As for `CCCCN1CC=CC23O[C@@H]4C=CCCOC(=O)C4[C@H]2C(=O)N(C(C)CO)[C@@H]3C1=O` (some centres not stated), the composite z-score is 0.837 and 0.777.

Take `C=CCN(CCCCC)C(=O)C1N(CCOCCO)C(=O)C2C(C(=O)O)C3C=CC21O3` (configuration not stated): the composite z-score is 0.853 and 0.794.

As for `C=CCN(CCCCC)C(=O)C(c1cccs1)N(C(=O)/C=C\C(=O)O)c1ccc(CCO)cc1` (configuration not stated), the composite z-score was 0.821 and 0.562.

Take `O=C1NC(=O)C2C1C=CC(C(O)c1ccc([N+](=O)[O-])cc1)N2Nc1ccc(Cl)cc1Cl` (configuration not stated): the composite z-score is 0.483 and 0.751.

With `COC(=O)[C@@]1(Cc2ccccc2)[C@H]2c3cc(C(=O)N(C)C)n(C[C@H](O)CO)c3C[C@H]2CN1C(=O)c1ccccc1`, the composite z-score is 0.897 and 0.841.

For `CO[C@H]1COC(=O)CC=C[C@@H](C)COC(=O)[C@H](CCSC)NC(=O)CC=C[C@@H]1C`, the composite z-score was -0.407 and -0.489.
